Experimental findings from PubChem BioAssay are described below.

The assay can be described thus: small-molecule microarray binders of probe aEGFR, primary screen, biochemical, biotinylated probe, 635/667 nm fluorescence (AID 1097).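 Also: probe is a biotinylated anti-EGFR antibody binding compounds printed on slides; score combines fluorescence near 667 nm and signal to noise of each spot.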 Particulars: higher = more signal.
Compound `CC(C)(C)OC(=O)CC[C@]1(C(=O)NCC(O)CO)N=C(c2ccc(OCCCO)cc2)O[C@H]1c1ccccc1N=[N+]=[N-]` (some centres not stated) returned a composite z-score of 0.0506.

In turn, `CCOC(=O)C1=CCC(c2cc3ccccc3[nH]2)N(CCN2CC(C(=O)OCC)=CCC2c2cc3ccccc3[nH]2)C1` (configuration not stated) displayed a composite z-score of -0.0084.

`COCC(=C=CC[C@H](O)c1ccccc1OCCO)C[C@H](O)COCc1ccccc1` yielded a composite z-score of 0.312.

In turn, `CN(C)CCCCNC(=O)[C@H]1C[C@H]2C(=O)N3CCC[C@H]3C(=O)N2[C@H]1c1cccc(OCCO)c1` came in with a composite z-score of -0.0968.

Take `COCCCNC(=O)[C@@H]1c2ccccc2C(=O)N(Cc2ccc(OC(F)(F)F)cc2)[C@H]1c1ccc(CO)cc1`: the composite z-score is -0.0949.

Compound `COc1ccc(C#Cc2ccc3c(c2)[C@]2(C(=O)N3)[C@H](C(=O)O)[C@H]3C(=O)O[C@H](c4ccccc4)[C@H](c4ccccc4)N3[C@@H]2c2ccccc2OCCO)cc1` showed a composite z-score of 0.0458.

On to `O=C1O[C@H](Cc2ccccc2)[C@@H]2[C@H]3C=CCCC=C3CN2[C@H]1Cc1ccc(O)cc1`, for which the composite z-score was -0.0958.
